Screening data from PubChem BioAssay.
TDP1 cell CPT: qHTS for Inhibitors of human tyrosyl-DNA phosphodiesterase 1 (TDP1): qHTS in cells in presence of CPT; chicken DT40 Tdp1-/-;hTDP1 cells + 20 nM CPT, ATP luminescence, 48 h; 420,000 tested, 12% active; Potency, µM (series often up to 46.2 µM), actives largely listed as inhibitors; note: nearly all actives have a fitted effect of over 55% in size
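Chicken DT40 Tdp1-/- cells complemented with human TDP1, 400 cells/well, exposed to compounds plus 20 nM camptothecin for at least 48 h at 37 C; viability read as ATP content by CellTiter-Glo luminescence.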
uPA generation: qHTS for Inhibitors of Cell Surface uPA Generation; cell surface uPA generation assay, qHTS; Potency, µM (highest dose often 38.3 µM), actives largely listed as inhibitors; 330,000 tested, 0.31% active; AID 540303, 2011; active = well fitted inhibition curve with a large enough effect; inconclusive = small, poorly fitted or top-dose-only effect; inactive = no such curve, though single readings can be large or run the other way; tested in mouse RAW 264.7 cells; note: nearly all actives have a fitted effect of over 55% in size
TDP1 cell noCPT: qHTS for Inhibitors of human tyrosyl-DNA phosphodiesterase 1 (TDP1): qHTS in cells in absence of CPT | AID 686978, 2013 | DT40 Tdp1-/- hTDP1 cells, no CPT, ATP luminescence, 48 h | 420,000 tested, 15% active | Potency, µM (doses to about 46.2 µM), hits mostly inhibitors; note: nearly all actives have a fitted effect of over 55% in size
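No-CPT arm: Tdp1-/-;hTDP1 DT40 cells (400/well) plus compounds, incubated ≥48 hr at 37 °C. Readout CellTiter-Glo luminescence.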
HT1080NT lethal: qHTS for induction of synthetic lethality in tumor cells producing 2HG: qHTS for the HT-1080-NT fibrosarcoma cell line | AID 686970, 2013 | 360,000 tested, 1.6% active | Potency, µM (top dose mostly 46.1 µM), usual class: cytotoxic | HT-1080-NT fibrosarcoma viability, CellTiter-Glo ATP luminescence, 48 h;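 note: NT is the 2HG producing partner of a matched IDH1 knockdown line; nearly all actives have a fitted effect of over 55% in size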
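HT-1080-NT fibrosarcoma cells (2HG-overproducing), 750 cells/well in RPMI with 5% FBS, dosed after 2 h and incubated 48 h at 37C. CellTiter-Glo luminescence normalized to DMSO and no-cell wells; concentration-response curves fitted and classed.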
IL1B secr inh: qHTS for Inhibitors of Inflammasome Signaling: IL-1-beta AlphaLISA Primary Screen; THP-1 LPS/ATP IL-1B secretion, AlphaLISA, 16 h; stronger effect = lower value; activity change, % at 57.5 µM; 360,000 tested, 4.7% active; AID 743279, 2014; in the data active = activity change below about -50%; inconclusive = mostly about -30% to -49%
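THP-1 cells pretreated 1 hr with compounds (up to 57.5 uM final), then stimulated with LPS (250 ng/mL final) plus ATP (1.25 mM final); secreted IL-1B measured by AlphaLISA after 16 hr, decreased signal indicating inhibition.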
HT1080 IDH1KD tx: qHTS for induction of synthetic lethality in tumor cells producing 2HG: qHTS for the HT-1080-IDH1KD cell line; Potency, µM (highest dose often 46.1 µM), hits mostly cytotoxic; 360,000 tested, 2% active; HT-1080 IDH1 knockdown viability, ATP luminescence, 48 h
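HT-1080-IDH1KD cells (IDH1 knocked down), 750/well in RPMI with 5% FBS, treated with compound 48 h at 37 degrees C. Viability by CellTiter-Glo luminescence, normalised to DMSO and no-cell wells; concentration-response curves classed.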
Large screens that a line does not name were inactive. Compounds with a hit are over-represented: about 19% of the library has one in this group of screens. Unless noted, calls come from the whole dose curve; as a rule, active = well fitted curve in the direction sought with a large enough effect; inconclusive = small, poorly fitted or top-dose-only effect, or another doubt; inactive = no such curve, though single readings can be large; an effect the other way counts as inactive or inconclusive.

CCOC(=O)c1nn(-c2ccccc2)c(C#N)c1N	none
O=C(CCC(=O)c1ccc(F)cc1)OCc1nnc(-c2ccc([N+](=O)[O-])cc2)o1	none
C/C=C/c1cnc2c(c1)C(=O)N([C@H](C)CO)C[C@H](C)[C@@H](CN(C)C(=O)CN1CCOCC1)O2	none (no result: uPA generation)
CC(=O)N1C(C)(C)CC(=NOS(=O)(=O)c2ccccc2)CC1(C)C	none
Cc1ccccc1N1CC(O)(c2cccs2)[N+]2=C1CCCC2 (centres undefined)	none
COc1ccc(C(=O)Nc2ccc3oc(-c4cccc(F)c4)nc3c2)cc1OC	TDP1 cell CPT inconclusive, TDP1 cell noCPT inconclusive
COc1ccc(NC(=O)Nc2ccc(C(C)C)cc2)cc1	none
COC(=O)c1cccc(NC(=S)Nc2ccc(Cl)c(Cl)c2)c1	TDP1 cell noCPT 26µM, IL1B secr inh -65, HT1080 IDH1KD tx inconclusive
Cc1ccc(/C=N\NC(=O)c2cncc(Br)c2)o1	none
Cc1ccc(C)c(CSC2=NN3CCCC(=O)N=C3S2)c1	TDP1 cell CPT inconclusive, TDP1 cell noCPT 16µM
Cc1ccc(-c2nc3c(C)cc(Br)cn3c2Cc2ccsc2)cc1	TDP1 cell CPT 18µM, TDP1 cell noCPT inconclusive, HT1080NT lethal inconclusive, HT1080 IDH1KD tx 16µM (no result: uPA generation)
Cc1cc(NCc2ccccn2)n2nc(C)c(-c3ccccc3)c2n1	TDP1 cell CPT 0.0517µM, TDP1 cell noCPT 0.0461µM, HT1080NT lethal inconclusive
Cc1ccc(SCc2cn3c(C)csc3n2)cc1	HT1080NT lethal 35µM, HT1080 IDH1KD tx inconclusive
O=C1CSC(=S)N1N=Cc1ccc(Cl)s1	TDP1 cell CPT inconclusive
Oc1ccc2ccccc2c1/C=C/c1ccc2c(Br)cc(Br)c(O)c2n1	TDP1 cell CPT 3.7µM, TDP1 cell noCPT 5.2µM, HT1080NT lethal inconclusive, HT1080 IDH1KD tx 29µM
Cc1ccc(CSCCNC(=O)c2ccc(Cl)c(S(=O)(=O)N3CCOCC3)c2)cc1	TDP1 cell CPT inconclusive, TDP1 cell noCPT 18µM
CC(C)C[C@H]1CNC(=S)N1C[C@H]1CCCN1C[C@H](Cc1ccc(O)cc1)N1C[C@H](Cc2ccccc2)N(CC2CCCCCC2)C1=S	TDP1 cell CPT 18µM, TDP1 cell noCPT 18µM (no result: uPA generation)
Cc1ccc(CNC(=O)CCc2c(C)c3cc4c(C)coc4cc3oc2=O)cc1	TDP1 cell CPT 16µM, TDP1 cell noCPT inconclusive (no result: uPA generation, HT1080NT lethal, IL1B secr inh, HT1080 IDH1KD tx)
COc1ccc(C(C(=O)NC2CCCC2)N(C(=O)c2snc(C(N)=O)c2N)c2ccccc2OC)cc1OC (centres undefined)	none
O=c1cc(-c2ccccc2)nc(Cc2c(Cl)cccc2Cl)[nH]1	none
COc1cc(OC)cc(-c2nc3nc(C)c(CCC(=O)Nc4ccc(Cl)cc4)c(C)n3n2)c1	none (no result: uPA generation, HT1080NT lethal, IL1B secr inh, HT1080 IDH1KD tx)
CN(C)c1ncc2nc(-c3ccc(Cl)cc3)c(=O)n(C[C@H]3CCCO3)c2n1	none (no result: uPA generation, HT1080NT lethal, IL1B secr inh, HT1080 IDH1KD tx)
CCCCCCCCN1C(=O)[C@H](CC(=O)NCCCOCCCC)C[C@@]2(C(=O)OCC)CCCC=C12	TDP1 cell CPT 13µM, TDP1 cell noCPT 16µM, HT1080NT lethal inconclusive, HT1080 IDH1KD tx inconclusive (no result: uPA generation)
O=C(CSc1ncnc2[nH]ncc12)Nc1nc(-c2ccc(F)c(F)c2)cs1	TDP1 cell CPT 13µM, uPA generation inconclusive, TDP1 cell noCPT 21µM, IL1B secr inh -68
CC(C)(C)OC(=O)N1CCC(c2c(C(=O)O)cnn2-c2ccc(F)cc2F)CC1	none (no result: uPA generation, HT1080NT lethal, IL1B secr inh, HT1080 IDH1KD tx)
COC/C=C/C1=CC(=O)C[C@H](c2ccc3c(c2)OCO3)C1	TDP1 cell CPT inconclusive, uPA generation inconclusive, TDP1 cell noCPT 18.4µM, IL1B secr inh -96.3
CC(=O)N1CCc2c(sc3c2c(=O)n(-c2ccccc2)c(=O)n3CC(=O)Nc2ccccc2)C1	none (no result: uPA generation, HT1080NT lethal, IL1B secr inh, HT1080 IDH1KD tx)
CCOC(=O)N1CCN(C(=O)c2ccc(Cn3c(=S)[nH]c4cc(OCC)c(OCC)cc4c3=O)cc2)CC1	TDP1 cell CPT 10µM, TDP1 cell noCPT 9.2µM
CC1=C(C(=O)Nc2cc(C(=O)N(C)Cc3ccccc3)ccc2C)SCCO1	IL1B secr inh -55
COc1cccc(-c2cc(C(=O)N3CC4(C)CC3CC(C)(C)C4)no2)c1 (centres undefined)	TDP1 cell CPT inconclusive, TDP1 cell noCPT 20.6µM, HT1080 IDH1KD tx inconclusive
C[C@H]1CN([C@@H](C)CO)C(=O)CCCn2nncc2CO[C@@H]1CN(C)Cc1ccc(-c2ccccc2)cc1	TDP1 cell CPT 9.2µM, TDP1 cell noCPT 10µM, HT1080 IDH1KD tx inconclusive (no result: uPA generation)
COc1ccc(S(=O)(=O)N2CCCC2CNC(=O)C(=O)NCc2cccs2)cc1 (centres undefined)	TDP1 cell CPT inconclusive, TDP1 cell noCPT inconclusive
CC(C)(C)C(=O)NCCCC(=O)O	none (no result: uPA generation, HT1080NT lethal, IL1B secr inh, HT1080 IDH1KD tx)
CCc1ccc(NC(=O)[C@H](C)NC(=O)C2CCN(C(=O)[C@@H](NC(=O)OC(C)(C)C)C(C)C)CC2)cc1	none
Cc1ccc(S(=O)(=O)NNc2ccccc2)c(C)c1	TDP1 cell CPT inconclusive, TDP1 cell noCPT 18µM
CCOc1ccc(/C=N/Nc2cc(=O)n(C)c(=O)n2C)cc1	TDP1 cell noCPT inconclusive
CCCCC(c1nnnn1CCOC)N1CCN(C(=O)c2ccco2)CC1 (centres undefined)	TDP1 cell CPT 18µM
Cc1cccc(Nc2nc(NCCCN3CCOCC3)nc(N)c2[N+](=O)[O-])c1	TDP1 cell CPT 16µM, TDP1 cell noCPT 15µM, IL1B secr inh -80
O=C(CC12CC3CC(CC(C3)C1)C2)N/N=C/c1ccc([N+](=O)[O-])o1	TDP1 cell CPT 9.2µM, TDP1 cell noCPT 23µM, HT1080NT lethal inconclusive, IL1B secr inh inconclusive, HT1080 IDH1KD tx inconclusive
O=C(N[C@@H](Cc1ccccc1)C(=O)OCc1ccccc1)c1nc[nH]c1C(=O)NCc1ccccc1	TDP1 cell CPT 18.4µM, TDP1 cell noCPT inconclusive, HT1080NT lethal inconclusive
CCOC(=O)c1c(NC(=O)Nc2ccc(Cl)cc2)sc(C)c1C	TDP1 cell CPT inconclusive, TDP1 cell noCPT 13µM
Cc1ccc(S(=O)(=O)N2[C@@H](CCO)OC[C@H]2C(C)C)cc1	TDP1 cell noCPT inconclusive (no result: uPA generation)
